Experimental findings from the antibiotic and cytotoxicity screens of Wong et al. (2023) are described below.

The structures appear in SMILES notation. Out of some 39,000 compounds screened, about 1,500 (3.8%) were called active. The list comes from a sample in which actives are over-represented; it also holds similar structures and randomly drawn compounds.

In the assay the test system is HSkMC (human skeletal muscle cells). Briefly: cytotoxicity call (relative viability < 0.9). The settings on record: 10 µM.
With `C[C@H]1CCCCO[C@H](CN(C)C(=O)Nc2ccc3c(c2)OCO3)[C@@H](C)CN([C@@H](C)CO)C(=O)c2cc(NS(=O)(=O)c3ccccc3)ccc2O1`, the cytotoxicity call is “inactive”.
In the case of `C[C@@H]1CCCCO[C@H](CN(C)C(=O)C2CCCCC2)[C@@H](C)CN([C@H](C)CO)C(=O)c2cc(NC(=O)Cc3ccccc3)ccc2O1`, the cytotoxicity call is “inactive”.
Turning to `CCOC(=O)C1=CC(OC(CC)CC)C(NC(C)=O)C(N)C1.O=P(O)(O)O` (configuration not stated), the cytotoxicity call was “inactive”.
In the case of `Cc1ccc(-c2ccc3c(c2)O[C@@H](CN(C)C(=O)Nc2ccc(C(F)(F)F)cc2)[C@@H](C)CN([C@@H](C)CO)S3(=O)=O)cc1`, the cytotoxicity call was “inactive”.
Take `Cc1noc(C)c1NC(=O)Nc1ccc2c(c1)C(=O)N([C@H](C)CO)C[C@H](C)[C@H](CN(C)Cc1ccc(Oc3ccccc3)cc1)O2`: the cytotoxicity call is “inactive”.
With `C[C@H](CO)N1C[C@H](C)[C@@H](CN(C)C(=O)Nc2cccc3ccccc23)OCCCC[C@H](C)Oc2ccc(NC(=O)Nc3ccc(F)cc3)cc2C1=O`, the cytotoxicity call was “inactive”.
For `Cc1noc(C)c1NC(=O)Nc1cccc2c1O[C@H](CN(C)Cc1ccc(Oc3ccccc3)cc1)[C@@H](C)CN([C@H](C)CO)C2=O`, the cytotoxicity call was “inactive”.
On to `CS(=O)(=O)N1[C@@H]2c3ccc(-c4ccc(F)cc4)c(=O)n3C[C@@H]2[C@@H](CO)[C@@H]1C(=O)O`, for which the cytotoxicity call is “inactive”.
The result for `COc1ccc(NC(=O)Nc2cccc3c2O[C@@H](CN(C)S(C)(=O)=O)[C@@H](C)CN([C@H](C)CO)C3=O)cc1` reads “inactive”; that for `C[C@@H]1CN([C@@H](C)CO)C(=O)c2cc(NC(=O)Nc3ccc(F)cc3)ccc2O[C@@H](C)CCCCO[C@@H]1CN(C)C(=O)CCCN(C)C`, “inactive”; that for `COC(=O)C[C@H]1CC[C@@H]2[C@H](COC[C@@H](O)CN2S(=O)(=O)c2ccc(F)cc2)O1`, “inactive”.
`O=C(C[C@@H]1CC=CC[C@H](NC(=O)OCC2c3ccccc3-c3ccccc32)C(=O)O[C@H](c2ccccc2)CNC1=O)N[C@@H](CO)Cc1ccccc1`: the cytotoxicity call is “active”.
Turning to `CCc1nccn1CC(=O)N[C@H]1C[C@@H](C(=O)OC)N(C)C1`, the cytotoxicity call is “inactive”.
The result for `Cc1ccc(S(=O)(=O)Nc2ccc3c(c2)C(=O)N([C@@H](C)CO)C[C@H](C)[C@@H](CN(C)C(=O)Nc2ccc(F)cc2)OCCCC[C@@H](C)O3)cc1` reads “inactive”; that for `O=C(C[C@H]1C=C[C@@H](NC(=O)Cc2ccccn2)[C@@H](CO)O1)NCCCN1CCOCC1`, “inactive”; that for `Nc1nc(Cl)nc2c1ncn2[C@H]1C[C@H](O)[C@@H](CO)O1`, “active”.
In the case of `C[C@@H]1CCCCO[C@H](CN(C)Cc2ccc(C(=O)O)cc2)[C@H](C)CN([C@H](C)CO)C(=O)c2cc(NC(=O)Nc3cccc4ccccc34)ccc2O1`, the cytotoxicity call is “inactive”.
The result for `C[C@@H]1CN([C@H](C)CO)C(=O)Cc2cc(NC(=O)Nc3ccc(C(F)(F)F)cc3)ccc2O[C@@H]1CN(C)Cc1ccccc1` reads “active”.
The result for `C[C@@H]1CN([C@H](C)CO)C(=O)Cc2cc(NS(=O)(=O)c3ccc(F)cc3)ccc2O[C@H]1CN(C)Cc1ccc(-c2ccccc2)cc1` reads “active”; that for `COc1ccc(NC(=O)N(C)C[C@@H]2Oc3c(NC(=O)C4CCOCC4)cccc3C(=O)N([C@@H](C)CO)C[C@@H]2C)cc1`, “inactive”.
For `C[C@H]1CCCCO[C@@H](CN(C)C(=O)NC2CCCCC2)[C@@H](C)CN([C@@H](C)CO)C(=O)c2cc(NC(=O)Nc3ccc(F)cc3)ccc2O1`, the cytotoxicity call was “inactive”.
In the case of `C[C@@H]1CN([C@H](C)CO)C(=O)c2cc(NS(=O)(=O)c3ccc(Cl)cc3)ccc2O[C@@H](C)CCCCO[C@@H]1CN(C)Cc1ccc(Cl)c(Cl)c1`, the cytotoxicity call was “inactive”.
For the compound `C[C@@H]1CN([C@@H](C)CO)C(=O)Cc2cc(NC(=O)Cc3cn(C)c4ccccc34)ccc2O[C@@H]1CN(C)S(=O)(=O)c1cn(C)cn1`, the cytotoxicity call is “inactive”.
On to `C[C@@H]1CN([C@H](C)CO)C(=O)c2c(c3ccccc3n2C)-c2ccccc2CO[C@@H]1CN(C)C(=O)Nc1ccc(-c2ccccc2)cc1`, for which the cytotoxicity call is “inactive”.
The result for `C[C@@H]1CN([C@H](C)CO)C(=O)Cc2cc(NS(=O)(=O)c3ccccc3)ccc2O[C@H]1CN(C)S(=O)(=O)c1cccs1` reads “inactive”; that for `C[C@H]1CN([C@@H](C)CO)C(=O)c2cc(NC(=O)C3CCCCC3)ccc2O[C@H]1CN(C)Cc1ccc(-c2ccccc2)cc1`, “inactive”.
For the compound `C[C@H](CO)N1C[C@H](C)[C@@H](CN(C)S(=O)(=O)c2ccc(Oc3ccccc3)cc2)OCc2cn(nn2)CCCC1=O`, the cytotoxicity call is “inactive”.
As to `CCCC#Cc1cnc2c(c1)C(=O)N([C@H](C)CO)C[C@H](C)[C@@H](CN(C)C(=O)c1ccc3c(c1)OCO3)O2`, the cytotoxicity call was “inactive”.
Take `C=CC[C@@H](CC(=O)N(CCO)Cc1ccccc1)C(=O)N[C@H](COC(=O)[C@@H](CC=C)Cc1ccc(F)cc1)c1ccccc1`: the cytotoxicity call was “inactive”.
Take `C[C@@H]1CCCCO[C@H](CN(C)C)[C@H](C)CN([C@@H](C)CO)C(=O)c2cc(NC(=O)Nc3cccc4ccccc34)ccc2O1`: the cytotoxicity call is “inactive”.
In the case of `COc1ccc(CN(C)C[C@@H]2Oc3ccc(NC(=O)Nc4ccc(C(F)(F)F)cc4)cc3CC(=O)N([C@H](C)CO)C[C@@H]2C)cc1`, the cytotoxicity call was “active”.
On to `O=C(NC1CCCCC1)N1c2ccccc2C=Cc2ccccc21`, for which the cytotoxicity call was “inactive”.
Take `COc1ccc2c3c(n(c2c1)C)[C@H](CO)N(C[C@]13CN(C1)C(=O)CN(C)C)C(=O)CN(C)C`: the cytotoxicity call was “inactive”.
Take `C[C@H]1CN([C@@H](C)CO)C(=O)c2cccc(NC(=O)Nc3ccc(C(F)(F)F)cc3)c2O[C@@H]1CN(C)C(=O)NC1CCCCC1`: the cytotoxicity call is “active”.
Regarding `C[C@H]1CCCCO[C@H](CN(C)CC2CCCCC2)[C@@H](C)CN([C@@H](C)CO)C(=O)c2cc(NC(=O)Nc3cccc4ccccc34)ccc2O1`, the cytotoxicity call is “active”.
`CCC1OC(=O)C(C)C(=O)C(C)C(OC2OC(C)CC(N(C)C)C2O)C(C)(OC)CC(C)C(=O)C(C)C2N(CCCCn3cnc(-c4cccnc4)c3)C(=O)OC12C` (configuration not stated): the cytotoxicity call was “inactive”.
The result for `N#Cc1ccc(Oc2ccccn2)cc1` reads “inactive”; that for `CN(C)Cc1cn(CC[C@H]2CC[C@H](N)[C@@H](CO)O2)nn1`, “inactive”; that for `COCCn1cc2c(n1)[C@H](CNC(=O)COC)OCC2`, “inactive”.
Under `O=C(CCCCCNC(=O)OCc1ccc(CN(C(=O)Nc2ccccc2)[C@@H](Cc2ccccc2)Cn2cc(-c3ccccn3)nn2)cc1)NO` stands “inactive”; under `COc1ccc(CN(C)C[C@@H]2OCCCC[C@H](C)Oc3ccc(NS(=O)(=O)c4ccc(F)cc4)cc3C(=O)N([C@@H](C)CO)C[C@@H]2C)cc1`, “inactive”; under `C=CCC[C@@H](Cc1ccc(F)cc1)C(=O)OC[C@H](Cc1c[nH]c2ccccc12)NC(=O)[C@@H](CC=C)CC(=O)N[C@H](CO)Cc1ccccc1`, “inactive”.
Under `CCOc1cc(C(C)(C)C)ccc1C1=N[C@@](C)(c2ccc(Cl)cc2)[C@@](C)(c2ccc(Cl)cc2)N1C(=O)N1CCN(CCCS(C)(=O)=O)CC1` stands “active”; under `C[C@@H]1CCCCO[C@H](CN(C)S(=O)(=O)c2ccc(Cl)cc2)[C@@H](C)CN([C@H](C)CO)C(=O)c2cc(NC(=O)Nc3ccc4c(c3)OCO4)ccc2O1`, “inactive”; under `C[C@@H]1CN([C@@H](C)CO)C(=O)c2cc(NC(=O)Nc3cccc4ccccc34)ccc2O[C@@H](C)CCCCO[C@H]1CN(C)CC1CCCCC1`, “active”.
`COc1ccccc1S(=O)(=O)N[C@H]1C=C[C@H](CC(=O)N2CCN(C)CC2)O[C@@H]1CO`: the cytotoxicity call is “inactive”.
`C[C@@H]1CCCCO[C@H](CN(C)Cc2ccc(C(F)(F)F)cc2)[C@H](C)CN([C@H](C)CO)C(=O)c2cc(NC(=O)Nc3ccccc3)ccc2O1`: the cytotoxicity call was “active”.
For `Oc1ccc(C2(c3ccccc3F)CCC(F)(F)CC2)cc1`, the cytotoxicity call was “inactive”.
On to `COCCOC(=O)C1=C(C)NC(C)=C(C(=O)OC(C)C)C1c1cccc([N+](=O)[O-])c1` (configuration not stated), for which the cytotoxicity call was “inactive”.
As to `CNc1ccc(-c2nc(N3CCOCC3)c3sc(CN(C)c4ncc(C(=O)NO)cn4)cc3n2)cn1`, the cytotoxicity call was “active”.
Regarding `C[C@@H]1CCCCO[C@@H](CN(C)C(=O)c2ccccc2)[C@@H](C)CN([C@H](C)CO)C(=O)c2cc(NC(=O)NC3CCCCC3)ccc2O1`, the cytotoxicity call is “inactive”.
Take `C[C@@H]1CN([C@H](C)CO)C(=O)Cc2cc(NC(=O)Nc3ccccc3)ccc2O[C@H]1CN(C)Cc1ccc(-c2ccccc2)cc1`: the cytotoxicity call is “inactive”.
Under `COc1ccc(S(=O)(=O)N(C)C[C@@H]2Oc3ccc(NC(=O)NC(C)C)cc3CC(=O)N([C@H](C)CO)C[C@@H]2C)cc1` stands “inactive”.
Regarding `COc1ccc(S(=O)(=O)N(C)C[C@@H]2Oc3ccc(NC(=O)Nc4cc(Cl)cc(Cl)c4)cc3CC(=O)N([C@@H](C)CO)C[C@@H]2C)cc1Cl`, the cytotoxicity call was “active”.
As to `C[C@H](CO)N1C[C@H](C)[C@H](CN(C)CC2CCCCC2)Oc2ccc(NC(=O)Nc3ccc(C(F)(F)F)cc3)cc2CC1=O`, the cytotoxicity call was “active”.
Under `COc1cccc(S(=O)(=O)Nc2ccc3c(c2)[C@H]2C[C@H](CC(=O)NCCc4ccccc4)O[C@H](CO)[C@H]2O3)c1` stands “inactive”.
In the case of `COCC#Cc1cnc2c(c1)C(=O)N([C@@H](C)CO)C[C@@H](C)[C@@H](CN(C)C(=O)CN1CCOCC1)O2`, the cytotoxicity call was “inactive”.
In the case of `COc1ccc(S(=O)(=O)Nc2ccc3c(c2)CC(=O)N([C@@H](C)CO)C[C@@H](C)[C@@H](CN(C)C(=O)Nc2c(C)noc2C)O3)cc1`, the cytotoxicity call was “inactive”.
In the case of `COc1ccc(CN(C)C[C@H]2OCCCC[C@@H](C)Oc3ccc(NC(=O)Cc4ccccc4)cc3C(=O)N([C@H](C)CO)C[C@@H]2C)cc1`, the cytotoxicity call is “inactive”.
On to `C=CCC[C@@H](Cc1ccc(F)cc1)C(=O)O[C@@H](CNC(=O)[C@@H](CC=C)CC(=O)N[C@H](CO)Cc1ccccc1)c1ccccc1`, for which the cytotoxicity call is “inactive”.
Regarding `COC(=O)c1c(CC[C@@H](CO)NC(=O)N[C@H](Cn2cc(-c3ccccc3C)nn2)C(C)C)oc(C(C)=O)c1C(=O)OC`, the cytotoxicity call was “inactive”.
Take `C[C@H](CO)N1C[C@H](C)[C@H](CN(C)C(=O)Nc2cccc3ccccc23)OCCCC[C@H](C)Oc2ccc(NS(=O)(=O)c3cn(C)cn3)cc2C1=O`: the cytotoxicity call was “inactive”.
